From PubChem BioAssay (NCI) come the findings set out here.

About 83,000 compounds went through this panel and 20% of them were active in at least one assay; those are over-represented in the sample as a whole.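 Interpretation: 100, growth as untreated; towards 0, rising growth inhibition; 0, no net growth; 0 to -100, cell death. Compounds scoring below 10 were considered active.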 Values without a mark were called inactive. Activity calls are given as the source filed them.

Among the test systems are RPMI-8226 leukemia; OVCAR-8 ovarian; OVCAR-5 ovarian; OVCAR-4 ovarian; SK-OV-3 ovarian; IGROV1 ovarian; OVCAR-3 ovarian; HS 578T breast; NCI/ADR-RES ovarian.
Holding throughout (test): NCI-60 one-dose screen, 48 h (100 = growth as untreated, 0 = no growth, -100 = all killed)
Settings in all cases: 10 µM unless noted

For `CN(C(=S)S(=O)(=O)C12CC3CC(CC(C3)C1)C2)c1ccccc1`, the growth with RPMI-8226 leukemia was 83.9%; with OVCAR-8 ovarian, 98.6%; in the test with OVCAR-5 ovarian, 89.6%; with OVCAR-4 ovarian, 104%; with SK-OV-3 ovarian, 99.9%; with IGROV1 ovarian it was 8.02% (active). Besides, the growth is 73.7% in the test with OVCAR-3 ovarian, 85% with HS 578T breast and 102% with NCI/ADR-RES ovarian.

As for `CC(=O)N(C(C)=O)c1ccc(C)cc1`, the growth in the test on RPMI-8226 leukemia is 115%; with OVCAR-8 ovarian, 101%; in the test on OVCAR-5 ovarian it was 94.2%; with OVCAR-4 ovarian, 101%; with SK-OV-3 ovarian it was 109%; with IGROV1 ovarian, 109%. Besides, the growth in the test on OVCAR-3 ovarian was 112%; with HS 578T breast, 110%; in the test on NCI/ADR-RES ovarian, 96.6%.

Consider `CC(=O)N(C)N=Nc1ccc(C)cc1`, for which the growth is 102% with RPMI-8226 leukemia; 112% in the test with OVCAR-8 ovarian; 83.1% in the test on OVCAR-5 ovarian; 102% in the test on OVCAR-4 ovarian; 110% in the test on SK-OV-3 ovarian; 152% with IGROV1 ovarian. Further, the growth in the test on HS 578T breast is 95.1%; with NCI/ADR-RES ovarian it was 99.1%.

Turning to `O=C1C=C(c2ccccc2)C(O)(c2ccccc2)C1` (stereo unspecified), the growth is 98.1% with RPMI-8226 leukemia; 106% in the test on OVCAR-8 ovarian; 93.6% with OVCAR-5 ovarian; 95.7% in the test on OVCAR-4 ovarian; 101% in the test on SK-OV-3 ovarian; 107% in the test on IGROV1 ovarian. Besides, the growth with OVCAR-3 ovarian was 112%; in the test with HS 578T breast it was 109%; with NCI/ADR-RES ovarian it was 104%.

Consider `CCCCCCCCCCCCCC/C=C\C(CC(=O)O)C(=O)O` (stereo unspecified), for which the growth was 113% in the test on RPMI-8226 leukemia; 103% in the test with OVCAR-8 ovarian; 105% with OVCAR-5 ovarian; 112% with OVCAR-4 ovarian; 105% in the test with SK-OV-3 ovarian; 117% with IGROV1 ovarian. For the same compound, the growth was 114% in the test on OVCAR-3 ovarian, 127% in the test on HS 578T breast and 107% in the test on NCI/ADR-RES ovarian.

As to `NC(=S)N/N=C/c1ccc(OC(=O)COc2ccc(Cl)cc2)cn1`, the growth in the test with RPMI-8226 leukemia is 59.1%; with OVCAR-8 ovarian, 23.9%; in the test on OVCAR-5 ovarian, 120%; with OVCAR-4 ovarian it was 59.2%; with SK-OV-3 ovarian, 82.1%; in the test with IGROV1 ovarian, 46.5%. Besides, the growth was 56.4% in the test on OVCAR-3 ovarian, 114% in the test with HS 578T breast and 27.9% with NCI/ADR-RES ovarian.

Regarding `O=C(O)C1CCCN1C(=O)OCc1ccccc1` (stereo unspecified), the growth was 112% in the test with RPMI-8226 leukemia; 94.8% with OVCAR-8 ovarian; 105% in the test with OVCAR-5 ovarian; 122% in the test with OVCAR-4 ovarian; 102% in the test with SK-OV-3 ovarian; 104% in the test on IGROV1 ovarian. For the same compound, the growth in the test on HS 578T breast was 100%; in the test on NCI/ADR-RES ovarian it was 105%.

For the compound `O=S(=O)(O)c1cccc2cccnc12`, the growth was 107% with RPMI-8226 leukemia; 112% in the test on OVCAR-8 ovarian; 106% in the test on OVCAR-5 ovarian; 118% in the test with OVCAR-4 ovarian; 114% in the test with SK-OV-3 ovarian; 101% with IGROV1 ovarian. The results for the growth in the test with OVCAR-3 ovarian, in the test on HS 578T breast and in the test on NCI/ADR-RES ovarian were 95.3%, 95.2% and 106%, respectively.

As to `COc1nc2ccccc2s1`, the growth was 91.6% in the test on RPMI-8226 leukemia; 96.3% in the test on OVCAR-8 ovarian; 93.1% with OVCAR-5 ovarian; 118% with OVCAR-4 ovarian; 89.5% with SK-OV-3 ovarian; 98.6% with IGROV1 ovarian. For the same compound, the growth was 110% in the test with OVCAR-3 ovarian, 91% in the test on HS 578T breast and 99.2% with NCI/ADR-RES ovarian.

With `Cc1ccccc1CC(N)C(=O)O` (stereo unspecified), the growth with RPMI-8226 leukemia was 109%; in the test with OVCAR-8 ovarian, 104%; in the test with OVCAR-5 ovarian, 116%; with OVCAR-4 ovarian, 103%; with SK-OV-3 ovarian it was 104%; in the test with IGROV1 ovarian, 109%. For the same compound, the results for the growth in the test with OVCAR-3 ovarian, in the test on HS 578T breast and in the test on NCI/ADR-RES ovarian were 104%, 114% and 114%, respectively.

`CCNc1ccc2ccccc2c1N=Nc1ccc(N=Nc2ccccc2)cc1`: the growth was 95.9% with RPMI-8226 leukemia; 104% in the test with OVCAR-8 ovarian; 93.1% in the test on OVCAR-5 ovarian; 98.4% with OVCAR-4 ovarian; 97.4% in the test on SK-OV-3 ovarian; 0.773% (active) in the test with IGROV1 ovarian. The growth was 109% in the test with OVCAR-3 ovarian, 110% with HS 578T breast and 109% in the test with NCI/ADR-RES ovarian.

Turning to `O=[N+]([O-])c1c(O)c(CNCCCO)cc(CNCCCO)c1O`, the growth in the test with RPMI-8226 leukemia was 116%; with OVCAR-8 ovarian, 106%; with OVCAR-5 ovarian, 108%; in the test with OVCAR-4 ovarian, 105%; in the test with SK-OV-3 ovarian, 106%; in the test on IGROV1 ovarian it was 2.99% (active). Also, the growth with HS 578T breast was 97.1%; with NCI/ADR-RES ovarian, 104%.

With `CC(=O)Nc1ccc(/C=C2\SC(=S)N(/C=C(\C(C)=O)C(N)=O)C2=O)cc1`, the growth is 83.9% in the test on RPMI-8226 leukemia; 92.8% in the test with OVCAR-8 ovarian; 98.7% in the test with OVCAR-5 ovarian; 86.9% in the test on SK-OV-3 ovarian; 105% with IGROV1 ovarian; 105% in the test on OVCAR-3 ovarian. Also, the growth is 95.7% with HS 578T breast and 100% with NCI/ADR-RES ovarian.

Regarding `COc1ccc(Br)c2c1C(=O)CC2`, the growth is 112% with RPMI-8226 leukemia; 106% with OVCAR-8 ovarian; 97.8% in the test with OVCAR-5 ovarian; 107% with OVCAR-4 ovarian; 112% in the test with SK-OV-3 ovarian; 103% in the test on OVCAR-3 ovarian. In addition, the results for the growth in the test with HS 578T breast and with NCI/ADR-RES ovarian were 140% and 110%, respectively.

With `O=C1Nc2ccccc2/C1=C\c1ccccc1O`, the growth in the test with OVCAR-8 ovarian is 91.1%; in the test on OVCAR-5 ovarian, 94.4%; in the test on SK-OV-3 ovarian it was 94.7%; in the test on IGROV1 ovarian, 17.9%; with OVCAR-3 ovarian, 89.3%; with HS 578T breast, 86.2%. Further, the growth with NCI/ADR-RES ovarian was 84.9%.

As for `N#C/C(=C\c1ccc(C#N)cc1)C(=O)c1ccccc1`, the growth was 101% with OVCAR-8 ovarian; 104% in the test on OVCAR-5 ovarian; 98.7% in the test with OVCAR-4 ovarian; 109% with SK-OV-3 ovarian; 105% in the test on OVCAR-3 ovarian; 116% with HS 578T breast. The growth in the test on NCI/ADR-RES ovarian is 98.7%.

For the compound `Cc1cc(C)cc(OCC(=O)O)c1`, the growth is 108% with RPMI-8226 leukemia; 100% in the test on OVCAR-8 ovarian; 94.6% in the test on OVCAR-5 ovarian; 113% in the test with OVCAR-4 ovarian; 101% with SK-OV-3 ovarian; 124% in the test on OVCAR-3 ovarian. Further, the growth in the test on HS 578T breast and with NCI/ADR-RES ovarian was 105% throughout.

Regarding `NC(=S)c1c(N)n(C2OC(CO)C(O)C2O)c2ncnc(N)c12` (stereo unspecified), the growth was 3.64% (active) in the test with OVCAR-5 ovarian; 14.5% in the test with OVCAR-4 ovarian; 5.93% (active) in the test with SK-OV-3 ovarian; -61.2% (active) in the test with IGROV1 ovarian; -20.1% (active) in the test on HS 578T breast; -1.77% (active) with NCI/ADR-RES ovarian.

`CCCCCCCCCCCCSC1=C(Cl)C(=O)C(OC)=C(OC)C1=O`: the growth in the test on OVCAR-8 ovarian was 28.7%; with OVCAR-5 ovarian, 80%; with OVCAR-4 ovarian, 38.8%; with SK-OV-3 ovarian, 79.9%; with IGROV1 ovarian, 5.92% (active); in the test on OVCAR-3 ovarian it was 38.8%. In addition, the growth in the test on HS 578T breast was 67.3%; in the test on NCI/ADR-RES ovarian, 34.9%.

Regarding `S=c1nc2[nH]c3ccccc3c2n[nH]1`, the growth is 74.2% in the test on RPMI-8226 leukemia; 93.6% in the test on OVCAR-5 ovarian; 102% with OVCAR-4 ovarian; 89.3% in the test with SK-OV-3 ovarian; 103% with IGROV1 ovarian; 88.6% in the test with OVCAR-3 ovarian. The results for the growth in the test with HS 578T breast and in the test on NCI/ADR-RES ovarian were 80.2% and 102%, respectively.

For `Cc1cc(CC(=O)NCCO)n(CCO)c(=O)c1`, the growth in the test with OVCAR-5 ovarian was 106%; in the test with OVCAR-4 ovarian it was 108%; with SK-OV-3 ovarian, 104%; in the test with IGROV1 ovarian it was 108%; with OVCAR-3 ovarian, 106%; in the test with HS 578T breast it was 101%. Moreover, the growth in the test with NCI/ADR-RES ovarian is 106%.

For `COC(=O)C1=C(C)C(=O)CC1`, the growth in the test with RPMI-8226 leukemia was 110%; in the test with OVCAR-5 ovarian, 99.6%; in the test with OVCAR-4 ovarian, 119%; with SK-OV-3 ovarian it was 112%; in the test on IGROV1 ovarian, 112%; with OVCAR-3 ovarian it was 114%. The growth is 104% with HS 578T breast and 135% in the test on NCI/ADR-RES ovarian.

As for `CCNC(=O)OCCc1c2ccccc2nc2ccccc12`, the growth in the test with RPMI-8226 leukemia is 76.7%; in the test with OVCAR-8 ovarian, 98%; with OVCAR-5 ovarian, 111%; in the test on OVCAR-4 ovarian it was 98.1%; with SK-OV-3 ovarian, 109%; in the test on OVCAR-3 ovarian, 109%. Also, the growth with HS 578T breast is 90.2%; in the test on NCI/ADR-RES ovarian, 119%.

As to `CC(c1ccccc1)N1C(=O)CSC1=S` (stereo unspecified), the growth with RPMI-8226 leukemia was 16.9%; in the test with OVCAR-8 ovarian it was 34.2%; in the test with OVCAR-5 ovarian it was 91.2%; with OVCAR-4 ovarian it was 29.7%; with SK-OV-3 ovarian it was 104%; in the test on IGROV1 ovarian, -31.6% (active). Besides, the results for the growth in the test on HS 578T breast and in the test on NCI/ADR-RES ovarian were 81.3% and -62.5% (active), respectively.
